# Measured values taken from PubChem BioAssay (NCI).
# The panel holds about 83,000 compounds, 20% with a hit somewhere; the sample as a whole holds those more often.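 Plates (96-well) were seeded with cells, treated with compound at one concentration, and incubated for 48 hours before percent growth was determined.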 A number with no mark means an inactive call. Activity calls are given as the source filed them. Rule for the calls: active = growth percent below 10; inactive = the rest.
# Tests used:
# Test in all cases: NCI-60 one-dose screen, 48 h (100 = growth as untreated, 0 = no growth, -100 = all killed)
# Settings in all cases: 10 µM unless noted
# NCI-H23 lung = tested on: NCI-H23 lung
# NCI-H226 lung = tested on: NCI-H226 lung
# NCI-H322M lung = tested on: NCI-H322M lung
# HOP-62 NSCLC = tested on: HOP-62 NSCLC
# NCI-H460 lung = tested on: NCI-H460 lung
# HOP-92 NSCLC = tested on: HOP-92 NSCLC
# NCI-H522 lung = tested on: NCI-H522 lung
# A549/ATCC NSCLC = tested on: A549/ATCC NSCLC
# 786-0 renal = tested on: 786-0 renal
# COLO 205 colon = tested on: COLO 205 colon
# DU-145 prostate = tested on: DU-145 prostate
# K-562 leukemia = tested on: K-562 leukemia
# MALME-3M melanoma = tested on: MALME-3M melanoma
# MDA-MB-231 breast = tested on: MDA-MB-231 breast
# RXF 393 renal = tested on: RXF 393 renal
# SF-268 CNS = tested on: SF-268 CNS
# SF-295 CNS = tested on: SF-295 CNS
# SF-539 CNS = tested on: SF-539 CNS
# UACC-257 melanoma = tested on: UACC-257 melanoma
# M14 melanoma = tested on: M14 melanoma
SMILES,growth (NCI-H23 lung),growth (NCI-H226 lung),growth (NCI-H322M lung),growth (HOP-62 NSCLC),growth (NCI-H460 lung),growth (HOP-92 NSCLC),growth (NCI-H522 lung),growth (A549/ATCC NSCLC),growth (786-0 renal),growth (COLO 205 colon),growth (DU-145 prostate),growth (K-562 leukemia),growth (MALME-3M melanoma),growth (MDA-MB-231 breast),growth (RXF 393 renal),growth (SF-268 CNS),growth (SF-295 CNS),growth (SF-539 CNS),growth (UACC-257 melanoma),growth (M14 melanoma)
CC(=O)CC/C=C(\C)[C@H](O)[C@H](C)C(=O)O[C@H]1C[C@H](C)C=C2C=C[C@@]3(C)O[C@@H](O)CC(=O)[C@]3(C)[C@H]21,-35.8% (active),-50.5% (active),-17.6% (active),-31.8% (active),-16.6% (active),-32.5% (active),-43.4% (active),-10.6% (active),-49.7% (active),-45.6% (active),-22% (active),-8.89% (active),-82.5% (active),-39.2% (active),-88% (active),-21.5% (active),-22.7% (active),-35.2% (active),-33.7% (active),–
COc1cc2c(cc1OCCCCC(=O)Nc1ccc(-c3nc4ccccc4s3)cc1)N=C[C@@H]1CCCN1C2=O,-11.4% (active),-43.7% (active),-0.382% (active),-2.65% (active),-19.5% (active),-53% (active),-54% (active),-42.2% (active),-6.44% (active),-60.5% (active),3.12% (active),-17.6% (active),-80.2% (active),14.7%,-83% (active),7.56% (active),18.3%,-46.6% (active),-47.1% (active),–
O=C(O)c1ccc(-c2nn(-c3ccc(C(=O)O)cc3)cc2/C=N/Nc2c(F)c(F)cc(F)c2F)cc1,96%,103%,99.9%,99%,114%,115%,89.2%,97.7%,112%,111%,105%,105%,93.7%,105%,112%,93.2%,102%,102%,95.7%,–
O=C(Nc1ccc(-n2ccc3c(NC(=O)c4ccccc4)nccc32)cc1)Nc1cccc(C(F)(F)F)c1,38.7%,44.7%,63.2%,84.5%,34.3%,32.3%,45.8%,7.66% (active),88.1%,64.7%,31.8%,21.2%,73.4%,63.7%,10.3%,51.8%,37.1%,44.8%,68.8%,–
C[C@H]1C=C(C[C@@H](O)CC#CC#CCCCCC[C@@H](O)[C@H]2CCC(=O)O2)C(=O)O1,99.9%,98.6%,114%,94.5%,118%,99.9%,78.7%,111%,190%,115%,109%,86.3%,105%,96.4%,103%,110%,106%,93.1%,91.8%,–
CCc1cccc(-c2ccccc2)c1,107%,109%,107%,101%,108%,92.9%,106%,104%,98.8%,105%,110%,109%,114%,114%,130%,108%,107%,97.6%,99.1%,–
O=C(Nc1cccc(-n2ccc3c(NC(=O)c4ccccc4)nccc32)c1)c1cc(N2CCOCC2)cc(C(F)(F)F)c1,19.8%,28.7%,30.8%,36.6%,-11% (active),29.3%,-47.5% (active),-8.84% (active),-31.6% (active),-51.4% (active),-20.2% (active),4.28% (active),32%,-16.6% (active),-67.3% (active),8.26% (active),-24.4% (active),-23.2% (active),32%,9.34% (active)
Cc1ccc[n+](CC(=O)c2cccc3ccccc23)c1,102%,96.2%,97%,100%,111%,97.1%,101%,111%,93.8%,101%,115%,102%,97.3%,130%,105%,103%,97.1%,93.2%,112%,98.3%
O=[N+]([O-])c1cccc(C2c3ccccc3Oc3ccccc32)c1,94.6%,84.1%,83.6%,85.4%,88.1%,81%,80.8%,87.4%,99.9%,90.3%,101%,65.7%,101%,92%,109%,102%,76.9%,112%,104%,–
Cc1cc[n+](CCCC[n+]2ccc(C)cc2)cc1,96%,99%,97.1%,108%,108%,74.3%,120%,104%,95.8%,110%,101%,109%,97.6%,105%,106%,102%,103%,102%,111%,95.4%
CCCC(C)(C)COC(=O)c1cccc(N)c1,103%,87.8%,80.9%,92.5%,108%,85%,60.6%,89.7%,93.6%,110%,106%,87%,92%,106%,123%,97.7%,101%,103%,83.3%,–
O=C(Nc1ccc(-n2ccc3c(NC(=O)c4ccccc4)nccc32)cc1)c1ccc(Cl)c(C(F)(F)F)c1,64%,69.9%,66.1%,53.9%,-67% (active),46.5%,-0.6% (active),-29.9% (active),22.9%,37.2%,23.6%,-31.6% (active),57.9%,55.8%,18.4%,28.7%,25.3%,24.1%,58.8%,31.5%
c1ccc(OCC[P+](c2ccccc2)(c2ccccc2)c2ccccc2)cc1,7.98% (active),38.5%,59.4%,26.8%,17.1%,-5.38% (active),-9.67% (active),30.9%,53.2%,2.02% (active),36.4%,17.5%,15.5%,43.6%,51%,20.9%,21.2%,32%,-4.91% (active),32.6%
COc1cc(C(=O)NNC(=O)c2ccccc2O)cc(OC)c1OC,101%,96.8%,93.5%,99.7%,102%,83%,61.9%,82.9%,97.6%,94.3%,104%,95.7%,103%,87.5%,99%,98.1%,98.2%,98.5%,72.4%,–
COc1ccc(-c2[nH]c3ccccc3c2/C=C(\C#N)S(=O)(=O)c2ccccc2)cc1,17.5%,65.2%,61.9%,35.5%,3.97% (active),65.5%,26.8%,33.9%,22.1%,-39.4% (active),12.3%,33.8%,73.6%,31.5%,-12.2% (active),45.1%,-11.5% (active),-30.7% (active),73.2%,20.2%
O=C(Nc1ccc(-n2ccc3c(NC(=O)c4ccccc4)ncnc32)cc1)Nc1cccc(Cl)c1Cl,-13.7% (active),-37.6% (active),43.9%,-32% (active),-48.4% (active),-21.1% (active),-31.6% (active),-69.6% (active),6.42% (active),15.9%,1.29% (active),12.5%,2.21% (active),-9.33% (active),-76.1% (active),-26.8% (active),-47.9% (active),-10.4% (active),12.2%,-6.74% (active)
